Hits are enriched below; roughly 12% of the tested compounds scored in any of these assays.
ROMK mod: ROMK potassium channel modulators, primary screen, cell-based, thallium flux, MLSMR library; B-score at 10 µM; Tet-inducible ROMK, thallium flux fluorescence; actives lie on both sides; AID 1918, 2009; actives 2% (n = 130,000); ATP-sensitive inward rectifier potassium channel 1 (Homo sapiens), P48048;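 active = signal ratio slope over the read window, or its plate-corrected B-score, at least 3 SD from the plate mean, either direction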;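 also: B-score of the F/F0 ratio slope over 7 to 12 s after thallium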
KCC2 mod: KCC2 cotransporter modulators, thallium flux, primary screen, cell-based, HEK293 KCC2, FluoZin-2 fluorescence, MLSMR; Solute carrier family 12 member 5 (Homo sapiens), Q9H2X9; KCC2 cells, thallium flux FluoZin-2 fluorescence; B-score of Tl+ flux slope (higher = more flux/activation; lower = inhibition) at 10 µM; actives 2.2% (n = 190,000); AID 1456, 2008;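 active = thallium flux slope and its plate-corrected score both differing from the plate sample mean at a set confidence after two filtering rounds, in either direction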;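 also: slope of fluorescence scaled to starting intensity during 10 to 20 s after thallium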
m-calpain inh: inhibitors of pig calpain II, primary screen, biochemical, fluorogenic peptide substrate, 1536-well; purified calpain II, 30 min; inhibition, % at 16 µM; actives 0.37% (n = 220,000);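 active = inhibition above about 50%, limit read from the data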
L major viab: Leishmania major promastigote growth inhibition, primary screen; Leishmania major promastigotes, resazurin fluorescence viability; actives 9% (n = 200,000); AID 1063, 2008; inhibition, % at 10 µM; in the data active = inhibition above about 50%;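 also: promastigotes grown with compound for 44 hours at 28 °C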
WT yeast gro inh: growth inhibition of WT strain, primary screen, mitochondrial fusion inhibitor project, WT and mutant strains, chemical genetic. actives 2.1% (n = 190,000). mitochondrial fusion phenotypic screen. inhibition, % at 10 µM. AID 1362, 2008; in the data active = inhibition above about 58%; tested in S. cerevisiae
Starred values were filed as active, the others as inactive; i = inactive; x = no result shown.

SMILES	ROMK mod	KCC2 mod	m-calpain inh	L major viab	WT yeast gro inh
c1ccc(CCNCc2ccccc2)cc1	x	0.68	17	12	23
COc1cc(/C=C(/C)[N+](=O)[O-])ccc1OCc1ccccc1Cl	-0.14	0.039	10	100*	56
CCOP(=S)(OCC)Oc1cc(C)oc(=O)c1Cl	x	-0.64	5	x	x
CC1=C(C(=O)N2CCC3(CC2)OCCO3)C2(CCC(C)CC2)OC1=O (stereo not drawn)	x	1.4	8	-2	-20
O=c1c2ccccc2nc(SCC2CCCCO2)n1-c1ccccc1 (stereo not drawn)	0.37	-0.7	19	76*	14
CC(C)c1ccc(N=Nc2c(O)[nH]c(=O)[nH]c2=O)cc1	x	0.11	-20	x	x
O=C(c1ccc(Cl)cc1)C1CCCN(Cc2cccc3cccnc23)C1 (stereo not drawn)	-1.9	-0.18	23	83*	12
CN(Cc1c[nH]c2ccccc12)C1CCCCC1	-0.086	0.68	-2	70*	0
COc1cccc(C(=O)C2CCCN(Cc3cccc(C)n3)C2)c1 (stereo not drawn)	-0.51	-1.3	14	29	x
O=C(c1cccc(C(F)(F)F)c1)C1CCCN(Cc2ccccc2O)C1 (stereo not drawn)	-0.21	1.4	41	84*	28
COc1ccccc1CCNC1CCC(C)CC1 (stereo not drawn)	-1.8	0.35	-1	77*	-1
CCCn1cc(CN2CCCC(C(=O)c3cccc(OC)c3)C2)c(C)n1 (stereo not drawn)	0.24	x	25	26	7
O=[N+]([O-])c1ccc(NCCO)c2ncccc12	-1	0.19	32	0	-6
CC(C)C1(C)N=C(c2ncccc2C(=O)O)NC1=O (stereo not drawn)	-0.79	-0.086	-39	-2	7
O=C(c1ccc2c(c1)OCO2)C1CCCN(CC2CCCCC2)C1 (stereo not drawn)	-2.2	0.26	16	91*	15
O=C(Cc1ccccc1)N1CCN(Cc2cccc(Br)c2)CC1	x	-2	5	x	x
CCOc1cccc(OCC)c2c(C)[n+](CC3CCCO3)c(C)c1-2 (stereo not drawn)	-0.0036	-1.2	-120	93*	16
O=C1OC(c2ccc(Cl)cc2)=N/C1=C\N1CC2CC(C1)c1cccc(=O)n1C2 (stereo not drawn)	-2.5	-1.1	4	x	x
Cn1c(O)c(/C=N/c2ncccn2)c(=O)n(C)c1=O	1.5	1.8	-3	78*	18
c1ccc(-c2ccc(-c3n(-c4ccccn4)c4ccccc4[n+]3-c3ccccn3)cc2)cc1	-1.5	0.013	i	88*	16
CC(C(=O)Nc1ccc(Br)cc1C(=O)c1ccccc1)N1CCOCC1 (stereo not drawn)	x	0.26	17	99*	-8
O=C(Cc1ccc(Br)cc1)N1CCN(Cc2ccccc2)CC1	x	x	-18	87*	3
CNC(C)Cc1ccccc1Sc1ccc(O)cc1 (stereo not drawn)	x	0.046	1	100*	-12
N[C@@H](Cc1c[nH]c2ccccc12)c1nnc(SCc2ccc(Cl)cc2)o1	x	x	7	0	62*
c1ccc2c(CNC3CCCCC3)c[nH]c2c1	-0.97	-5.1*	-27	31	11
SMILES	ROMK mod	KCC2 mod	m-calpain inh	L major viab	WT yeast gro inh
OC12ONC(c3ccccn3)C1N1CCC2CC1 (stereo not drawn)	-0.12	x	-4	2	-1
O=c1[nH]c(=S)n(CCC2=CCCCC2)c(O)c1C=NC1CCN(Cc2ccccc2)CC1	x	0.027	-4	41	78*
CCN(CC)c1ccc(C=C2C(=O)N(C)C(=S)N(C)C2=O)o1	-1.1	-3	-9	72*	-18
CCOC(=O)Cn1cc([N+](=O)[O-])nc1[N+](=O)[O-]	0.15	-1.7	13	99*	-4
CC(=O)OC1(Cc2ccccc2)CN2CCC1c1ccccc12 (stereo not drawn)	-1.4	0.034	-9	63*	4
Cc1ccc(CN2C3CCCC2CC(NC(=O)Nc2cccc(F)c2)C3)cc1 (stereo not drawn)	-3.2	-0.23	-5	96*	-8
CSc1nnc(C2CCNCC2)n1C	0.25	x	-23	2	65*
C(#CCN1CCCCC1)COCc1ccccc1	-0.22	0.79	-7	89*	2
CCC(C)N1C(=O)NC(=O)C2(Cc3c(ccc4ccccc34)N(C)C2)C1=O (stereo not drawn)	-2.5	-2.6	-19	22	14
N/C(=N\[N+](=O)[O-])NCCCC(NC(=O)CNC(=O)c1ccccc1)C(=O)O (stereo not drawn)	0.036	0.074	17	-2	-4
N#CC(c1ccccc1)N1CCOCC1 (stereo not drawn)	x	1.4	-17	x	x
O=C1NC(=O)C(=Cc2ccc(N3CCN(C(=O)c4ccccc4)CC3)c([N+](=O)[O-])c2)C(=O)N1	-1.1	-0.46	-8	-1	10
COC(=O)C(O)(c1ccc(NC(=S)NC(=O)c2ccc(Cl)cc2Cl)c(C)c1)C(F)(F)F (stereo not drawn)	-0.75	3	3	6	75*
Fc1ccc(C2=CCN(C(c3ccc(Cl)cc3)c3nnnn3Cc3ccccc3)CC2)cc1 (stereo not drawn)	-0.082	0.89	8	38	25
C[N+]12CCC(CC1)C(C#N)(N1CCOCC1)C2 (stereo not drawn)	x	0.26	-3	-8	25
Cc1c(C(c2ccc(Cl)cc2Cl)c2c(O)c3ccccc3oc2=O)c(=O)n(-c2ccccc2)n1C (stereo not drawn)	-0.2	-2.5	11	-12	75*
COc1ccc(OCC#CCN2CCCCCC2)cc1	0.1	-1	-7	85*	-2
CCC(C#N)(CC)P(=S)(c1ccccc1)c1ccccc1	1.8	0	26	100*	52
CN1C(=O)C(=Cc2ccc(N3CCCCC3)o2)C(=O)N(C)C1=S	-4.9*	x	-38	2	13
Cc1ccc(-c2nc3ccccc3c(=O)n2-n2cccc2)cc1	x	-0.3	22	-1	0
Oc1c(Br)cc(Br)cc1Oc1ccc(Br)cc1Br	0.53	6*	4	-6	95
CCN1CCN(C(=O)COc2ccc(S(=O)(=O)N(C)Cc3ccccc3)cc2)CC1	-1.7	-1.2	16	99*	-2
CCN(CC)CCN=C(C)c1c(O)n(-c2ccccc2OC)c(=O)[nH]c1=O	0.5	0.59	-10	-5	-4
CNc1cc(N2CCNCC2)ccc1[N+](=O)[O-]	-2.6	1.4	23	6	2
Cc1cc(C=O)c(C)n1C1CC1	0.057	0.28	-19	-3	4
COCC(C)OC(=O)c1c(N)n(Cc2ccco2)c2nc3ccccc3nc12 (stereo not drawn)	-0.57	-1.3	i	95*	7

Assay outcomes: PubChem BioAssay, several laboratories
